Rows were chosen to be rich in hits. Some 3.2% of all compounds tested hit in one or more screens of this group.
Tau fibril ThT = qHTS for Inhibitors of Tau Fibril Formation, Thioflavin T Binding; 270,000 compounds, 2.1% hits; recombinant tau K18 P301L, heparin-induced fibrillization, ThT fluorescence; Microtubule-associated protein tau (Homo sapiens), P10636; AID 1460, 2008; Potency, µM (series often up to 57.4 µM), for inactives: at the top dose activity, negative = inhibition, hits mostly inhibitors; further: nearly all actives have a fitted effect of over 55% in size
Target sequence (P10636 561-689 P618L limits assumed): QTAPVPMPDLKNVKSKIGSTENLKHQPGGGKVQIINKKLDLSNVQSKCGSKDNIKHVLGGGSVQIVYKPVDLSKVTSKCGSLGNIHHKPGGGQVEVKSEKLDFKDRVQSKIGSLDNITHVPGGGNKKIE
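Heparin-induced (20 uM) aggregation of recombinant human K18 P301L tau, 15 uM unlabeled with 0.24 uM labeled, pH 7 acetate buffer, 6 hr at 37 C with compound. Fibrils quantified by 30 uM ThT fluorescence after 1 hr ambient incubation.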
Tau fluor counter = Counterscreen qHTS for Inhibitors of Tau Fibril Formation, Fluorescence Polarization. tau K18 P301L Alexa594 fluorescence, heparin fibrillization. Potency, µM (top dose mostly 57.7 µM), without a hit: top-dose activity change, negative = decrease. 280,000 compounds, 0.93% hits. AID 1463, 2008; further: nearly all actives have a fitted effect of over 55% in size
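Human tau K18 P301L (15 uM unlabeled, 0.24 uM Alexa 594-labeled) in 100 mM sodium acetate pH 7 with 20 uM heparin, 6 hr at 37 C. ThT 30 uM added, 1 hr ambient; Alexa 594 FP and total fluorescence read at 555/632 nm.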
TRb SRC2 PPI = qHTS for Inhibitors of the Interaction of Thyroid Hormone Receptor and Steroid Receptor Coregulator 2 | AID 1469, 2008 | TRbeta-SRC2 peptide binding, fluorescence polarization; receptor liganded with 1 µM T3 | 280,000 compounds, 0.065% hits | Potency, µM (titrated, usually from 106 µM), without a hit: at the highest dose activity change, negative = inhibition, usual class: inhibitors | Thyroid hormone receptor beta (Homo sapiens), P10828;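 further: plate controls were bound peptide for no effect and peptide without receptor for full effect; nearly all actives have a fitted effect of over 50% in size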
Target sequence (P10828 whole entry, looked up): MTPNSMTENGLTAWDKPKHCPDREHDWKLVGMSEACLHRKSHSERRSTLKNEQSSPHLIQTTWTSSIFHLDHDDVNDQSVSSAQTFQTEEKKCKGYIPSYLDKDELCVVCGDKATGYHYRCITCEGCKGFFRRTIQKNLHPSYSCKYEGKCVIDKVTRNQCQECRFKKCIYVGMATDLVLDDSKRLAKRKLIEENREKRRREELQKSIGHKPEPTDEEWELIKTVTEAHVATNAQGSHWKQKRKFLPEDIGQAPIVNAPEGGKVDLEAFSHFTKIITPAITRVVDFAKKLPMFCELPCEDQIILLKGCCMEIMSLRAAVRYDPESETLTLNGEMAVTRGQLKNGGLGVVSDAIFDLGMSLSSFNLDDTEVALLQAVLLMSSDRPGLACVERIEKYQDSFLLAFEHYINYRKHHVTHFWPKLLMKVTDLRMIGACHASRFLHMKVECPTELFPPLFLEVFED
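Fluorescence polarization of 20 nM Texas Red SRC2 peptide with 0.6 uM human TRb ligand-binding domain, in Tris buffer with 1uM T3 and 5% DMSO. Incubated 5 hr ambient; normalized to unbound and bound controls.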
RGS12 GoLoco inh = qHTS Assay for Inhibitors of RGS12 GoLoco Motif Activity (Red Fluorophore). Potency, µM (titrated, usually from 61.6 µM), for inactives: at the highest dose activity, negative = inhibition, hits mostly inhibitors. Gai1:RGS12 GoLoco peptide FP, rhodamine, 10 min. 230,000 compounds, 0.44% hits. Guanine nucleotide-binding protein G(i) subunit alpha-1 (Homo sapiens), P63096; active means well fitted inhibition curve with a large enough effect, not every such curve was filed as active; inactive means no such curve, though single readings can be large or run the other way; further: nearly all actives have a fitted effect of over 30% in size
TexasRed fluor = Total Fluorescence Counterscreen for Inhibitors of the Interaction of Thyroid Hormone Receptor and Steroid Receptor Coregulator 2; TRb/SRC2 Texas Red total fluorescence interference; 280,000 compounds, 0.29% hits; Potency, µM (titrated, usually from 106 µM), for inactives: top-dose fluorescence change, negative = quenching; AID 1479, 2009; active means well fitted curve in either direction with a large enough effect; inconclusive means small, poorly fitted or top-dose-only effect
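Human TRb ligand-binding domain at 0.6 uM with 20 nM Texas Red SRC2 peptide in Tris buffer containing 1 uM T3 and 5% DMSO, incubated with compound 5 h at ambient temperature. Total fluorescence (555/632 nm) calculated as parallel + 2 × perpendicular.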
Tau fibril FP = qHTS for Inhibitors of Tau Fibril Formation, Fluorescence Polarization; Microtubule-associated protein tau (Homo sapiens), P10636; K18 P301L tau heparin fibrillization, Alexa594 FP, 6 h; Potency, µM (top dose mostly 57.7 µM), for the others: at the top dose activity, negative = inhibition, usual class: inhibitors; 280,000 compounds, 0.39% hits; AID 1468, 2008; further: nearly all actives have a fitted effect of over 55% in size
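K18 P301L tau (15 uM unlabeled/0.24 uM Alexa 594-labeled, final) + compound + heparin 20 uM final; 100 mM NaOAc pH 7; 6 hr 37 C; ThT 30 uM final added, 1 hr RT; FP ex 555/em 632 nm.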
An asterisk follows results filed as active; ? = inconclusive; · = no result shown; [ ] = another dose, or the depositor's remark. Unless noted, the call rests on the fitted dose curve; in most records, active means well fitted curve in the direction sought with a large enough effect; inconclusive means small, poorly fitted or top-dose-only effect, or another doubt; inactive means no such curve, though single readings can be large; an effect the other way counts as inactive or inconclusive. Unless noted, on the % scale 0 is the no-effect control and ±100 the full control effect; potency means the concentration at half of the fitted maximal effect.

SMILES	Tau fibril ThT	Tau fluor counter	TRb SRC2 PPI	RGS12 GoLoco inh	TexasRed fluor	Tau fibril FP
COc1ccc(-c2nc(SCC(=O)NC3CCCC3)c(-c3ccc(F)cc3)[nH]2)cc1	?	14µM*[quencher]	-4%	·	-4%	8%
CCOc1ccc(/C=C/C2=Cc3c(sc(NC(=O)CSc4n[nH]c(N)n4)c3C#N)C(C)(C)C2)cc1	14µM*	?	0%	301%	7%	-14%
O=S(=O)(Oc1ccc(Cl)cc1)c1ccccc1	·	·	5%	·	0%	·
Cc1nc(N)sc1-c1csc(N(C)c2ccc(O)cc2)n1	16µM*	?	-14%	11%	-4%	?
Cc1cc2ccccn2c1C(=O)c1ccc(NN)c([N+](=O)[O-])c1	10µM*	?	2%	4%	-3%	4%
CCCCCCCCCC[N+](C)(C)Cc1ccccc1	·	·	4%[201 µM]	·	-1%[201 µM]	·
COc1cccc(-c2nc(CS(=O)CC(=O)N3CCN(c4cccc(C(F)(F)F)c4)CC3)c(C)o2)c1 (stereo not drawn)	?	-6%	-4%	·	-1%	11%
CCc1ccc(NC(=O)CCCc2nnc3n(CC(C)C)c(=O)c4sccc4n23)cc1	-2%	-19%	-2%	·	-1%	5%
CN(C)S(=O)(=O)c1ccc(C(=O)NCCSc2ccccc2)cc1	19%	16%	-2%	-15%	-4%	7%
Cc1c(Cl)cccc1NC(=O)NCCOCCn1c(=O)oc2ccccc21	-17%	?	-1%	·	-1%	-3%
Cc1cc(C)n2nc(/C(C#N)=C/c3ccccn3)c(C#N)c2n1	22µM*	?	5%	11%	-6%	?
CCN(CC)c1cc2c(cc1F)c(=O)c(S(=O)(=O)c1ccc(OC)cc1)cn2CC	0%	-1%	-25%	·	50µM*[quencher]	0%
COc1ccccc1-c1noc(-c2ccc(NCc3ccco3)c([N+](=O)[O-])c2)n1	10%	3%	6%	·	1%	-10%
COc1ccc2c(c1)c(CC(=O)OCC(N)=O)c(C)n2C(=O)c1ccc(Cl)cc1	-4%	-18%	3%	8%	-2%	-9%
CCCc1ccc(OCC(=O)Nc2sc(C(=O)OCC)c(C)c2C(=O)OCC)cc1	1%	-3%	2%	·	10%	-1%
COc1cccc(NC(=O)NC2(C(F)(F)F)Oc3ccccc3O2)c1	?	18µM*[quencher]	-8%	-18%	1%	5%
CN(C)c1ccc(NC2=C(Cl)C(=O)c3ccccc3C2=O)cc1	7.9µM*	3.5µM*[quencher]	-30%	-32%	-22%	14µM*
CC(C)C(=O)Nc1nc2cc3c(cc2s1)OCO3	-14%	-3%	3%	5%	1%	0%
O=c1cc(-c2ccc(Cl)cc2)[nH][nH]1	?	-24%	?	5%	-4%	?
O=C(Nn1c(O)c(C=C2N=c3ccccc3=N2)sc1=S)c1ccccc1Cl	11µM*	18µM*[quencher]	-7%	9%	-6%	?
COC(=O)c1cnc(N2CCN(c3ccccc3F)CC2)c2ccccc12	?	-30%	-1%	·	-2%	-4%
COC(=O)N[C@H](C[N+](=O)[O-])C(C)(C)C	-2%	-3%	10%	3%	-2%	-2%
COC/C=C/C1=CC2=CC(=O)C(C)(OC(=O)c3cccs3)C(=O)C2=CO1 (stereo not drawn)	-13%	-10%	8%	0%	-2%	-2%
CCOc1ccc(NS(=O)(=O)c2ccc3[nH]cc(C(=O)NCc4ccco4)c(=O)c3c2)cc1	10%	?	1%	·	0%	16µM*
COc1ccc(-c2ccc(/C=N/NC(=O)c3cccnc3)o2)c([N+](=O)[O-])c1	2.8µM*	-25%	-2%	33%	-2%	?
SMILES	Tau fibril ThT	Tau fluor counter	TRb SRC2 PPI	RGS12 GoLoco inh	TexasRed fluor	Tau fibril FP
CN(C)c1ccc(/C=C2\CCC/C(=C\c3ccccc3)C2=O)cc1	2µM*	?	-7%	281%	1%	-2%
Cc1ccc(C2=N/C(=C\c3c(C)nn(-c4ccccc4)c3N3CCCC3)C(=O)O2)cc1	13µM*	-16%	-1%	20%	1%	2%
COC(=O)N(/C=C/c1ccc(OC)cc1)CCc1ccc(OC)c(OC)c1	?	-26%[11.6 µM]	5%[11.2 µM]	·	-2%[11.2 µM]	2%[11.6 µM]
CC(C)(C)OC(=O)N1CCC(c2c(C(=O)Nc3ccc4c(c3)OCCO4)cnn2-c2ccc(F)cc2)CC1	-7%	?	6%	·	3%	6%
CC(C)(C)C1CCC(=NNc2ccc(S(N)(=O)=O)cc2[N+](=O)[O-])CC1 (stereo not drawn)	13µM*	?	9%	-3%	-1%	11%
CN1C(=S)SC(/[N+]([O-])=C/c2ccc(Cl)cc2)C1(C)C (stereo not drawn)	·	10%	1%	7%	0%	0%
NS(=O)(=O)c1ccc(N/N=C2/CCCc3ccccc32)c([N+](=O)[O-])c1	7%	2%	3%	5%	1%	-4%
CCOC(=O)C1=C(C)Nc2sc(C(=O)c3ccc(F)cc3)c(N)c2C1c1ccc(C(=O)OC)cc1 (stereo not drawn)	-2%	16µM*[quencher]	8%	2%	-3%	?
O=C1c2ccccc2-c2onc3ccc(Oc4ccccc4)c1c23	4.5µM*	6.3µM*[quencher]	-4%	88%	2%	?
Nc1nc(NCc2ccco2)nc(Nc2ccccc2)c1[N+](=O)[O-]	0%	-13%	-6%	-4%	-6%	-10%
Cc1ccccc1N=C/C=C1\N(C)c2ccccc2C1(C)C	?	19%	?	209%	45µM*[fluorescent]	10%
CC(C)(C)c1cccc(C(C)(C)C)c1O	·	·	1%[201 µM]	·	-1%[201 µM]	·
COc1ccc(/C=C2\SC(=S)N(C(C(=O)O)c3ccccc3)C2=O)c(OC)c1 (stereo not drawn)	13µM*	-11%	1%	3%	-4%	-11%

Source: PubChem (National Center for Advancing Translational Sciences (NCATS))
